Measured values taken from PubChem BioAssay AID1259245 (Vanderbilt High Throughput Screening Facility, 2017).
About 1,400 (3.5%) of roughly 40,000 compounds were called active.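 Rule for the calls: active = any of four per-well response measures lying three or more SD from its plate-wide compound average, in either direction; inactive = the rest, inconclusive results apart.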 Only a selection was taken, and actives are over-represented in it overall.

Biological target: Voltage-dependent calcium channel gamma-2 subunit (Mus musculus) + Glutamate receptor 2 (Rattus norvegicus) (UniProt O88602+P19491)
Sequence (O88602 whole entry, looked up): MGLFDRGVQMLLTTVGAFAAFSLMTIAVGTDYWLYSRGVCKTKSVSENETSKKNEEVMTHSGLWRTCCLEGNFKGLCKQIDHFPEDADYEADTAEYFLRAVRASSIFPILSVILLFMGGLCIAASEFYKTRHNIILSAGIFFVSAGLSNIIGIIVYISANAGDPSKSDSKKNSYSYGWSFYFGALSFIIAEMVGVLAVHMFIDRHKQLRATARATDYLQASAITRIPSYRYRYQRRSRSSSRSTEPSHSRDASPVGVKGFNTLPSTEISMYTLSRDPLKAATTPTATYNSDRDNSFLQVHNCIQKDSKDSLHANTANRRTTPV
Sequence (P19491 whole entry, looked up): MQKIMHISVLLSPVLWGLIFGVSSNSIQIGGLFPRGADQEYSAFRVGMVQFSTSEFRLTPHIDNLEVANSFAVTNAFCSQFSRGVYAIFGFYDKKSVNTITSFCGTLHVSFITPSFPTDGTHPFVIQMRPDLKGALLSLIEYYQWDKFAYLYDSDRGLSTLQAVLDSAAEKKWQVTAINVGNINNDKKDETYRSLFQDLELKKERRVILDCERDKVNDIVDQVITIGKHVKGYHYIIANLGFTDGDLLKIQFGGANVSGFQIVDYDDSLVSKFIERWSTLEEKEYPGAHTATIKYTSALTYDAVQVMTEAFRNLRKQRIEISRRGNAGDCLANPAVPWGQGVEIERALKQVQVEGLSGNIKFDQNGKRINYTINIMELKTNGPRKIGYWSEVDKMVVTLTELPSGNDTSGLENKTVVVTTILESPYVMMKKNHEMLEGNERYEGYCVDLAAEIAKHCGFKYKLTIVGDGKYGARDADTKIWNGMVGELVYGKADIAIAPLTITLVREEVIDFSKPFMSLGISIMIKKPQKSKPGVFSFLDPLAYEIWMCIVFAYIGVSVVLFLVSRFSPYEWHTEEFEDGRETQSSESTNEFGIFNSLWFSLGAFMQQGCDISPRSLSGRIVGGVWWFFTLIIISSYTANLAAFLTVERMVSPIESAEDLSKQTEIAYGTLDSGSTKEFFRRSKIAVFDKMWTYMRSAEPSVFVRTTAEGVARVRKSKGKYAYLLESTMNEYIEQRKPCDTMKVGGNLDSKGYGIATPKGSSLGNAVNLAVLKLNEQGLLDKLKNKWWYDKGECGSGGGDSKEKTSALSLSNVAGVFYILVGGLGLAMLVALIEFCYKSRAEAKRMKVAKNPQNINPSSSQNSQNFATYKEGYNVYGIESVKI
Assay: AMPAR-TARP gamma-2 complex positive or negative modulation – cell-based, membrane potential dye, primary screen (AID 1259245)
Settings: HEK293 GluA2+stargazin, membrane potential dye (FDSS), glutamate EC50, at 30 µM, hits were called plate by plate, in both directions; compound max-min signal: compound-alone response (agonism); glutamate slope, % of max: measured here: glutamate response slope, % max

Structure (SMILES)	compound max-min signal	glutamate response, % of max	glutamate slope, % of max
O=C(NCc1ccc2c(c1)OCO2)c1ccc(=O)[nH]n1	0.05	25.6% (inactive)	54.3%
O=C(Nc1sc2ccccc2c(=O)c1-c1ccc2c(c1)OCO2)c1ccco1	0.14	24.9% (inactive)	55.4%
CN1C(=O)Cc2cc(NC(=O)NC(c3ccccc3)c3ccccc3)ccc21	0.121	41.8% (inactive)	60.5%
O=[N+]([O-])c1cccc(S(=O)(=O)NCC(c2cccs2)N2CCOCC2)c1 (configuration not stated)	0.129	23.5% (active)	44.4%
Cc1c(C)n2c3c(=O)n(C/C=C/c4ccccc4)c(=O)n(C)c3nc2n1-c1ccccc1O	0.0773	13.8% (inactive)	35.4%
COc1ccc2nc(N(CCN3CCOCC3)C(=O)c3ccc([N+](=O)[O-])o3)sc2c1	0.173	42.6% (active)	68.7%
O=C(CCc1ccccc1)NCCS(=O)(=O)N1CCN(Cc2ccccc2)CC1	0.0536	24.3% (inactive)	47.7%
O=C(NCCNc1ccc(Nc2ccncc2)nn1)c1cccc2ccccc12	0.274	30.8% (inactive)	57.7%
O=C(NCCCn1ccnc1)C(=O)Nc1c2c(nn1-c1ccc(Cl)cc1)CSC2	0.0348	37.9% (inactive)	64.4%
Cc1cc(Cl)cc2sc(N(CC3CCCO3)C(=O)CN(C)S(C)(=O)=O)nc12 (configuration not stated)	0.075	26.5% (inactive)	51.3%
COc1ccc(-c2cc3ccc4c(c3oc2=O)CN(C2CCS(=O)(=O)C2)CO4)cc1OC (configuration not stated)	0.083	20.7% (inactive)	43.1%
COc1ccc(NC(=O)C(=O)Nc2cc([N+](=O)[O-])ccc2C)cc1OC	0.325	62.6% (active)	80.6%
COc1ccc(/C=C2\Oc3c(ccc4c3CN(c3ccc(F)cc3)CO4)C2=O)c(OC)c1OC	0.103	23.7% (inactive)	51.7%
O=S(=O)(c1cccs1)N1CCC(c2ccsc2)CC1	0.115	35.3% (inactive)	65.4%
O=C(CSCc1ccccc1)Nc1ccccc1F	0.0999	23.2% (inactive)	36.5%
Cc1ccc(N2CCN(C(=O)COc3nccc(C)n3)CC2)nn1	0.0842	38.9% (inactive)	61.3%
COCC(C)(O)CNC(=O)c1cc(C)oc1C (configuration not stated)	0.0874	39.3% (inactive)	66.3%
CCS(=O)(=O)N1CCCc2ccc(NS(=O)(=O)c3cc(C)c(C)cc3OC)cc21	0.0618	43.6% (inactive)	69.1%
COc1ccc(-n2nc3c(c2NC(=O)C(=O)N2CCCCC2)CSC3)cc1	0.0721	33.6% (active)	59.2%
O=C(CSc1ccc(NC(=O)c2ccco2)nn1)Nc1ccc(OC(F)(F)F)cc1	0.106	19.5% (inactive)	37.1%
COc1cccc(C(CNC(=O)c2ccc(OC(C)C)cc2)N2CCOCC2)c1 (configuration not stated)	0.0693	22.5% (inactive)	42.1%
COc1ccc(CNC(=O)C(=O)NCC2CCN(Cc3cccs3)CC2)cc1	0.0534	41.2% (inactive)	57.3%
COc1cccc(CNC(=O)CSc2ccc(NC(=O)c3cccc(F)c3)nn2)c1	0.0911	24.2% (inactive)	47.4%
Cc1nn(CCNC(=O)c2cccc([N+](=O)[O-])c2)c(C)c1Cl	0.133	50.5% (inactive)	65.4%
Cc1ccc(NC(=O)NCC(O)c2ccc(C(F)(F)F)cc2)cc1 (configuration not stated)	0.115	16.6% (inactive)	47.8%

Structure (SMILES)	compound max-min signal	glutamate response, % of max	glutamate slope, % of max
COc1cn(CC(=O)Nc2cccc(C)c2C)c(CN2CCOCC2)cc1=O	0.0306	11% (inactive)	23.6%
CCN1CC(c2nc3ccccc3n2Cc2ccc(Cl)cc2)CC1=O (configuration not stated)	0.0749	45% (inactive)	70.4%
Cc1nn(-c2ccccc2)c2ncc(C(=O)Nc3ccc(F)cc3F)c(Cl)c12	0.0815	20.8% (inactive)	43.5%
O=C(Nc1cccc(N2CCCCC2=O)c1)c1cc([N+](=O)[O-])ccc1Cl	0.113	24.4% (inactive)	52.2%
Cn1cccc1C(CNS(=O)(=O)c1ccc(F)cc1)N1CCOCC1 (configuration not stated)	0.0736	28.1% (inactive)	55.5%
O=C(NCc1ccccc1)N1CCN(c2ccc(-c3ccncc3)nn2)CC1	0.115	17.8% (inactive)	40.4%
O=C(CSc1cc(N2CCN(c3ccccc3F)CC2)ncn1)c1cccs1	0.0768	53.6% (inactive)	73.7%
CCOC(=O)c1csc(NC(=O)Cn2cnc(C)cc2=O)n1	0.0863	36.3% (inactive)	51.4%
COc1ccc(OC)c2sc(N(CCN3CCOCC3)C(=O)c3cccc(F)c3)nc12	0.177	47.1% (inactive)	60.4%
Cc1cc(N(C)C)nc(-n2cc([N+](=O)[O-])cn2)n1	0.178	35.4% (active)	63.4%
CC(=O)NCCn1ncc2c(N3CCN(c4ccccc4)CC3)ncnc21	0.109	30% (inactive)	56.7%
Cc1cc(C)c2c(n1)nn1c(-n3ccnc3)cc(C)nc21	0.202	43.8% (inactive)	65.7%
CC1CC(=O)Nc2c1c(NC(=O)c1ccc3c(c1)OCO3)nn2C (configuration not stated)	0.11	23.6% (active)	38.4%
Cc1ccc(NC(=O)Cn2nc(-c3ccco3)c3sc(N4CCOCC4)nc3c2=O)c(C)c1	0.131	34% (active)	56.8%
CCOc1ccc2nc(N(Cc3ccncc3)C(=O)/C=C/c3cccs3)sc2c1	0.107	21.1% (inactive)	47.3%
O=S(=O)(c1ccccc1)N1CCN(Cc2nnnn2-c2ccc(F)cc2)CC1	0.0497	29.1% (inactive)	63.3%
CCOC(=O)c1cn(CC(=O)Nc2ccc(C)cc2Cl)c2nc(C)ccc2c1=O	0.132	31.9% (inactive)	51%
COCCCNc1nc2c(c(=O)n(C)c(=O)n2C)n1CC(O)COc1ccc(C)c(C)c1 (configuration not stated)	0.0698	46.2% (inactive)	75.7%
O=C(NC(C(=O)O)C12CC3CC(CC(C3)C1)C2)c1cc([N+](=O)[O-])ccc1Cl (configuration not stated)	0.0736	35.4% (inactive)	56.5%
CC(=O)NCCn1ncc2c(N3CCOCC3)ncnc21	0.0821	32.3% (inactive)	59.3%
O=C1/C(=C/c2cccnc2)SC(=S)N1c1ccc2c(c1)OCCO2	0.116	41.7% (inactive)	65.3%
CCOc1ccc(S(=O)(=O)NCc2ccc3c(c2)OCO3)cc1OCC	0.0924	30.4% (inactive)	55.6%
O=S(=O)(NCC1(c2cccs2)CC1)c1ccc(OC(F)(F)F)cc1	0.153	0.436% (active)	9.92%
COc1cc(Cl)ccc1C(=O)NC1(c2nc(-c3ccsc3)no2)CCCCC1	0.0754	37.6% (inactive)	63.1%
COCCn1c(=NC(=O)c2cc(C)no2)sc2cc(SC)ccc21	0.152	31.8% (inactive)	54.7%

Structure (SMILES)	compound max-min signal	glutamate response, % of max	glutamate slope, % of max
COC(=O)c1ccc(CSc2cc(N3CCN(c4ccccc4F)CC3)ncn2)o1	0.0593	58.6% (active)	59.5%
CCSc1ccccc1C(=O)N1CCN(c2ccc(-c3ccccn3)nn2)CC1	0.198	34.1% (active)	45%
COc1ccc(S(=O)(=O)NCC(c2ccsc2)N2CCCCCC2)cc1F (configuration not stated)	0.168	17.6% (active)	30.2%
CCOC(=O)c1csc(NC(=O)c2cc(C)no2)n1	0.211	21.3% (active)	37.1%
CCOC(=O)N1CCN(/C=C2\Oc3c(ccc(O)c3C)C2=O)CC1	0.132	21.6% (inactive)	32.3%
COCC(C)(O)CNC(=O)Cc1cccc(C)c1 (configuration not stated)	0.0936	4.21% (active)	14.9%
COc1ccc(-n2nc3c(c2NC(=O)C(=O)NC2CCCC2)CS(=O)(=O)C3)cc1	0.0561	41.9% (inactive)	51.3%
CCS(=O)(=O)N1CCCc2ccc(NS(=O)(=O)c3cc(Cl)ccc3OC)cc21	0.119	44.4% (inactive)	80.9%
COC(=O)c1cc(OC)c(OC)cc1NC(=O)c1cc(C)oc1C	0.112	34.9% (inactive)	55.7%
CN1CCN(c2ccc(-c3cccc(NC(=O)COc4ccc(F)cc4F)c3)nn2)CC1	0.0723	38.5% (inactive)	60.1%
CC(C)c1cc(=O)n(CC(=O)Nc2ccc(S(=O)(=O)Nc3nccs3)cc2)cn1	0.0931	41.9% (inactive)	61.5%
COc1ccc2nc(N(CCN3CCOCC3)C(=O)c3ccccc3S(C)(=O)=O)sc2c1	0.0288	22.5% (inactive)	42.4%
CCn1ccnc1N1CCN(C(=O)c2ccccc2Cl)CC1	0.0774	50% (inactive)	67.4%
COc1ccc(C)cc1S(=O)(=O)Nc1cc(Cl)ccc1O	0.201	17.5% (active)	33.4%
O=C(Nc1ccc(N2CCCS2(=O)=O)cc1)c1ccc([N+](=O)[O-])cc1	0.0338	28.1% (inactive)	51.8%
COc1cc(C(=O)Nc2nnc(-c3ccc(SC)cc3)o2)cc(OC)c1OC	0.0956	30.8% (inactive)	51.3%
CCn1ccnc1N1CCN(C(=O)CCS(=O)(=O)c2ccccc2)CC1	0.0601	11.8% (inactive)	23.3%
O=C(Nn1cnc2c(cnn2-c2cccc(Cl)c2)c1=O)c1ccc(-c2ccccc2)cc1	0.0867	36% (inactive)	64%
Cn1nnc2c(N(CCc3ccccc3)Cc3ccccc3)ncnc21	0.0947	34% (inactive)	57.6%
COc1ccc(NC(=O)C(=O)NCC2CCN(C)CC2)c(OC)c1	0.0817	43.1% (inactive)	70.1%
Cc1cc([N+](=O)[O-])ccc1NC(=O)C(=O)NCc1ccncc1	0.158	47.7% (inactive)	65.6%
CC(NC(=O)C12CC3CC(CC(C3)C1)C2)C(=O)N/N=C/c1ccc([N+](=O)[O-])o1 (configuration not stated)	0.133	27.9% (inactive)	52.7%
CC(C)Oc1ccc(C(=O)Nc2ccc3oc(=O)ccc3c2)cc1	0.17	41.9% (inactive)	61.4%
COc1ccccc1NC(=O)c1csc(NS(=O)(=O)c2ccccc2)n1	0.0914	30.6% (inactive)	47.5%
